The nature of experiment [1]: compounds binding Alexa647 anti-His antibody – biochemical, small-molecule microarray, 635 nm fluorescence, artefact control for SMM control protein annotation, primary screen (AID 1128).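 Also: score merges feature fluorescence with signal-to-noise for each printed compound spot.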 The settings on record: higher = more signal.
Experiment [2] relates to Human papillomavirus type 1a E7 protein (residues 1-88). Description: HPV1a E7 small-molecule binders, primary screen, biochemical, small-molecule microarray, residues 1-88, 635 nm (AID 1129). The settings on record: small-molecule microarray binding, fluorescence 635 nm; higher = more signal.
The target in experiment [3] is Focal adhesion kinase 1 (Homo sapiens) (UniProt Q05397). Description: PTK2 protein binding on printed compound slides – biochemical, small-molecule microarray, 635/667 nm fluorescence, BSA, DTT, primary screen (AID 1130).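 Also: composite of spot emission at 667 nm and signal to noise over triplicate slides.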 The settings on record: 635 nm fluorescence, higher = more signal.
Experiment [4] relates to Fibrinogen (Alexa647-labelled). Briefly: Alexa647-fibrinogen binding to printed small molecules – biochemical, small-molecule microarray, 635/667 nm fluorescence, artefact control for SMM control-protein annotation, profiling panel (AID 1131).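 Also: z-score merges 667 nm fluorescence with per-spot signal-to-noise over triplicate slides.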 The settings on record: fibrinogen-A647 binding fluorescence, higher = more signal.
Experiment [5] deals with Follistatin (Homo sapiens) (UniProt P19883). Description: FST protein binding to printed compounds – biochemical, small-molecule microarray, 635/667 nm fluorescence, primary screen (AID 1132). The settings on record: 635 nm fluorescence, higher = more signal.
Experiment [6] addresses Fibroblast growth factor 2 (Homo sapiens) (UniProt P09038). Description: basic fibroblast growth factor binding to printed compounds – biochemical, small-molecule microarray, 635/667 nm fluorescence, primary screen (AID 1133). The settings on record: FGF2, fluorescence 635/667, higher = more signal.
The nature of experiment [7]: JC-1 mitochondrial potential readout, lung cancer cells – cell-based, A549, JC-1 fluorescence, basal, 24 h, 100 nL, profiling panel (AID 1138).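 Also: A549 lung adenocarcinoma cells under basal conditions with no added stimulus; test concentration not given here.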 The settings on record: higher = more signal.
Experiment [8] concerns Lefty1. Description: Lefty1 protein binding to printed compounds – biochemical, small-molecule microarray, 635/667 nm fluorescence, primary screen (AID 1139). The settings on record: fluorescence 635/667, higher = more signal.
Experiment [9] has as its system wheat germ agglutinin (Triticum aestivum), Alexa647-labelled. Briefly: Alexa647-WGA lectin binding to printed small molecules – biochemical, small-molecule microarray, 635/667 nm fluorescence, artefact control for SMM control-protein annotation, profiling panel (AID 1140).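 Also: score merges 667 nm feature emission with signal to noise over triplicate slides.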 The settings on record: WGA-A647 binding, 635 nm fluorescence, higher = more signal.
The target in experiment [10] is Luciferin 4-monooxygenase (Photinus pyralis) (UniProt P08659). Description: inhibition of purified Photinus pyralis luciferase – biochemical, luminescence, purified enzyme, 2006 set, primary screen (AID 1141).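 Also: cell-free assay with purified firefly luciferase at 100 ng per well in PBS; test concentration not given here.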 The settings on record: purified firefly luciferase, SteadyGlo luminescence, 30 min; higher = more signal, called active from +8 up or from −8 down.
For experiment [11], the system named is Wnt5a (protein binding on small-molecule microarray). Description: small molecules binding Wnt5a protein – biophysical, small-molecule microarray, 635/667 nm fluorescence, primary screen (AID 1142).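 Also: fluorescence read at 667 nm with signal to noise per printed feature.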 The settings on record: 635 nm fluorescence, higher = more signal.
A short description of experiment [12]: ATP-based viability of Huh7 replicon cells – cell-based, CellTiter-Glo luminescence, basal, 48 h, cytotoxicity control for HCV replication inhibitor project, primary screen (AID 1143).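 Also: Huh7 hepatoma cells carrying a hepatitis C replication reporter with no stimulus; test concentration not given here.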 The settings on record: higher = more signal, called active from +8 up or from −8 down. On the technique in general: In antiviral work, replicon cells carry a viral genome segment that copies itself.

A short description of experiment [13]: Pseudomonas biofilm growth suppression – PAO1 strain, BacTiter-Glo luminescence, LB-PBS, primary screen (AID 1144). The settings on record: P. aeruginosa PAO1 biofilm, 12 h, higher = more signal.
Experiment [14] is described as follows: basal CRE-LacZ reporter activity in PC12 – cell-based, unstimulated, primary screen (AID 1145). The settings on record: no forskolin, luminescence, 4.5 h, higher = more signal, called active from +8 up or from −8 down.
The nature of experiment [15]: forskolin-driven CRE-LacZ activity in PC12 – cell-based, CRE-LacZ reporter, forskolin-stimulated, primary screen (AID 1146).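 Also: PC12 cells with 6xCRE LacZ reporter stimulated by forskolin 10 µM; beta-galactosidase reporter signal reflecting CREB driven transcription.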 The settings on record: luminescence, 4.5 h, higher = more signal, called active from +8 up or from −8 down.
Experiment [16] concerns the target Streptavidin (Streptomyces avidinii) (UniProt P22629). Description: compounds binding control protein streptavidin – biophysical, small-molecule microarray, 635/667 nm fluorescence, artefact control for SMM compound annotation, primary screen (AID 1147).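 Also: signal reflects streptavidin binding to arrayed compounds as a control protein.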 The settings on record: higher = more signal.
Experiment [17] is described as follows: probe aInhba binding on compound microarray – biochemical, small-molecule microarray, 635/667 nm fluorescence, primary screen (AID 1148).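 Also: score merges 667nm spot fluorescence with signal-to-noise for antibody binding to printed compounds.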 The settings on record: higher = more signal.
Experiment [18] deals with Torsin-1A (Homo sapiens) (UniProt O14656). Description: TOR1A wild-type binding on microarray – cell lysate, small-molecule microarray, lysate, 635/667 nm, primary screen (AID 1149). The settings on record: COS7 hTOR1A-WT lysate, 635 nm fluorescence, higher = more signal.
The target is the same in experiment [19]. Description: torsin A mutant lysate binding on microarrays – cell lysate, small-molecule microarray, COS7 lysate, 635/667 nm fluorescence, primary screen (AID 1150).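 Also: score pools 667 nm emission and signal to noise measuring lysate protein binding.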 The settings on record: COS7 hTOR1A mutant lysate, 635 nm fluorescence, higher = more signal.
For experiment [20], the system named is Sonic hedgehog protein (Shh). Briefly: Sonic hedgehog microarray binding compounds – biochemical, small-molecule microarray, 635/667 nm fluorescence, primary screen (AID 1151).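 Also: Shh protein binding to compounds spotted on small-molecule microarray slides; score combines spot fluorescence intensity with signal-to-noise across triplicate slides.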 The settings on record: 635 nm fluorescence, higher = more signal.

Structures are written as SMILES. The source made the active and inactive calls. Unless noted, no rule for the calls is given here.

The values that follow come from PubChem BioAssay.

Chain of Luciferin 4-monooxygenase (Photinus pyralis) (P08659 whole entry, looked up): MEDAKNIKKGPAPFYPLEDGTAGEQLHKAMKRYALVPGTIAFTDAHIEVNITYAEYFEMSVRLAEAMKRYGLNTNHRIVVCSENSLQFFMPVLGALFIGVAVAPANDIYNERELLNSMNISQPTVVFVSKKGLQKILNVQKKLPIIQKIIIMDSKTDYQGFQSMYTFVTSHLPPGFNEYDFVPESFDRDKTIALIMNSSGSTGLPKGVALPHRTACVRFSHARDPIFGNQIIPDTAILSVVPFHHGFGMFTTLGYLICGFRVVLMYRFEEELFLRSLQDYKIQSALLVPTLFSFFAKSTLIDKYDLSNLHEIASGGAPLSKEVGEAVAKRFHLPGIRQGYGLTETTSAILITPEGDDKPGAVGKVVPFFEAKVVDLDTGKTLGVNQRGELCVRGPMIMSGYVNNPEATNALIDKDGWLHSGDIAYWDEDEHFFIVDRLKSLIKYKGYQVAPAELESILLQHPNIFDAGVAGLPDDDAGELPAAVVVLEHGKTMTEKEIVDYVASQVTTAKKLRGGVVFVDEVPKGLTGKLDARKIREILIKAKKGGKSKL
Chain of Focal adhesion kinase 1 (Homo sapiens) (Q05397 whole entry, looked up): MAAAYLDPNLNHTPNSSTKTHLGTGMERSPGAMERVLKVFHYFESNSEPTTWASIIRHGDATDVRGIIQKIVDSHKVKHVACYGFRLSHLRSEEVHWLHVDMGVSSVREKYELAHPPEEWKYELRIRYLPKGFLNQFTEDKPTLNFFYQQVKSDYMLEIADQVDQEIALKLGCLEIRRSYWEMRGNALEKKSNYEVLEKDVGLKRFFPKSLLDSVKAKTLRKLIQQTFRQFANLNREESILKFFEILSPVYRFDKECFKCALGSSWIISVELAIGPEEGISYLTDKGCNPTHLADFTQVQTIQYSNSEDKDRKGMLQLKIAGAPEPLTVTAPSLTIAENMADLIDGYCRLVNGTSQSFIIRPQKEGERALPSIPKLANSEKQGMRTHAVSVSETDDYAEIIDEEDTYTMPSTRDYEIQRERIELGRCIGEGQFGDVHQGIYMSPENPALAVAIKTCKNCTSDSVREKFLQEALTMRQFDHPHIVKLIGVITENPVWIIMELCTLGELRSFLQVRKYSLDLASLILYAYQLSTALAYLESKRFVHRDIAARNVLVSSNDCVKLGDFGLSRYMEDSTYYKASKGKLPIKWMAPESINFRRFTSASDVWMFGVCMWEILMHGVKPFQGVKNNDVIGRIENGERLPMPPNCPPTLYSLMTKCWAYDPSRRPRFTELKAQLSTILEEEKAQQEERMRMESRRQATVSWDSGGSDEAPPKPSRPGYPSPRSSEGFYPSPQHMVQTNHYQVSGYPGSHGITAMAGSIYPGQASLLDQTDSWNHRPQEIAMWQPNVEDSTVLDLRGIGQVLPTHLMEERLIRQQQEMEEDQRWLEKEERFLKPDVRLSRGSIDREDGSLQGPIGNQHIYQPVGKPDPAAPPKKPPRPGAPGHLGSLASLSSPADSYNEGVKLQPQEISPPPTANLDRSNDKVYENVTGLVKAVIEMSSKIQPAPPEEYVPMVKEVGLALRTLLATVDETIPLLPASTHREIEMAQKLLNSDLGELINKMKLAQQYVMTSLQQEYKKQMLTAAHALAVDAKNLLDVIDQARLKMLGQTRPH
Chain of Fibroblast growth factor 2 (Homo sapiens) (P09038 whole entry, looked up): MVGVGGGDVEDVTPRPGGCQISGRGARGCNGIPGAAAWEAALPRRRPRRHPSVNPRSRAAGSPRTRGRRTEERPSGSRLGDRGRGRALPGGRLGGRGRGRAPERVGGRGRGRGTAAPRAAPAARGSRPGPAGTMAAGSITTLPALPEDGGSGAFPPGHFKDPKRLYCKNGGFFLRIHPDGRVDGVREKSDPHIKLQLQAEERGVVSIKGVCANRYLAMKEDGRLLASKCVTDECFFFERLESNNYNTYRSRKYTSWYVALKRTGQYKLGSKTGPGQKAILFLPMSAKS
Chain of Follistatin (Homo sapiens) (P19883 whole entry, looked up): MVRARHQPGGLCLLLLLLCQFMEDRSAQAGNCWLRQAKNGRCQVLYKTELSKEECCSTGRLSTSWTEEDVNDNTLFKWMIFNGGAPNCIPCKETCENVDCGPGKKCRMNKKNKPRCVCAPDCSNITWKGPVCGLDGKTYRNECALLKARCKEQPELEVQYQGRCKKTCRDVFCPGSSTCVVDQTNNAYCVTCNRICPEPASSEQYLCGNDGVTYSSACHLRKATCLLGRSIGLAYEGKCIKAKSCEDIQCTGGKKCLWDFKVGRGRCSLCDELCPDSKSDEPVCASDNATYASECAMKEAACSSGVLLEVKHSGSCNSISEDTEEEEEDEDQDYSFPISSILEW
Chain of Streptavidin (Streptomyces avidinii) (P22629 whole entry, looked up): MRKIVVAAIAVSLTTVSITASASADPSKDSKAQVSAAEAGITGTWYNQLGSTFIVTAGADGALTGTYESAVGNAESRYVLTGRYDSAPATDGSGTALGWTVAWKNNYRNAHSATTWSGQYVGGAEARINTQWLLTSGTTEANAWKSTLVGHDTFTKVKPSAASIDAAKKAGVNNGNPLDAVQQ
Chain of Torsin-1A (Homo sapiens) (O14656 whole entry, looked up): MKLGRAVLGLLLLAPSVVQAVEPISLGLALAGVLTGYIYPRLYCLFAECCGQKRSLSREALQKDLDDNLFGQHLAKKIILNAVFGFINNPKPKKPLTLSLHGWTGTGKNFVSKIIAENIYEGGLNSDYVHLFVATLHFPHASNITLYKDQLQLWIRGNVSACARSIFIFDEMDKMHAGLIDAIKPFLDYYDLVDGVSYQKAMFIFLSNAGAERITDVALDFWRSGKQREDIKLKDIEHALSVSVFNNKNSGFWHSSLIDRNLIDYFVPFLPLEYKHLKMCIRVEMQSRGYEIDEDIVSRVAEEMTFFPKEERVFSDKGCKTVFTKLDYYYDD

Take `[N-]=[N+]=NCc1ccccc1[C@@H]1OC(c2ccc(OCCCO)cc2)=N[C@]1(Cc1ccccc1)C(=O)NCC(O)CO` (stereo not given in full): the composite z-score is 1.9 in experiment [1]; 1.19 in experiment [2]; 0.443 in [3]; 0.958 in experiment [4]; 0.973 in experiment [5]; 1.52 in [6]. The composite z-score was -1.3 in experiment [8]; 0.718 in experiment [9]; 0.334 in experiment [11]; 0.255 in [16]; 0.84 in experiment [17]; 0.281 in experiment [18]. The composite z-score in experiment [19] is 0.294; in experiment [20] it was -0.492. Besides, the z-score in [7] was 0.529; in experiment [10], -0.0075 (inactive); in [12], -1.58 (inactive); in experiment [13], 0.0756 (inactive); in [14] it was 1.27 (inactive); in experiment [15] it was -0.757 (inactive).

With `CC(C)N1C(=O)C[C@@](C(=O)NCC(F)(F)F)(c2ccc([N+](=O)[O-])cc2)[C@H]1c1ccc(CO)cc1`, the composite z-score is -0.203 in experiment [1]; 0.38 in experiment [2]; 0.611 in [3]; 0.0938 in [4]; 0.409 in experiment [5]; -0.432 in experiment [6]. Moreover, the composite z-score in [8] was 0.343; in experiment [9], 0.351; in experiment [11], -0.492; in [16] it was 0.14; in [17], -0.128; in experiment [18] it was 0.894. Besides, the composite z-score in experiment [19] is 0.0412; in experiment [20] it was 1.24. Also, the z-score in experiment [7] is -0.279; in experiment [10] it was 1.58 (inactive); in experiment [12], -4.06 (inactive); in experiment [13] it was -1.76 (inactive); in [14], -0.761 (inactive); in experiment [15], -1.24 (inactive).

Consider `COCCOC(=O)N1C(=O)[C@@]2(c3cc(C#CC4(O)CCCCCC4)ccc31)[C@H](c1ccccc1OCCO)N1[C@H](c3ccccc3)[C@H](c3ccccc3)OC(=O)[C@H]1[C@@H]2C(=O)N1CCN(c2ncccn2)CC1`, for which the composite z-score in [1] was 0.701; in experiment [2] it was 1.05; in experiment [3], 0.782; in experiment [4], 0.662; in [5], 1.19; in experiment [6], 0.846. In addition, the composite z-score stood at 0.702 in experiment [8]; 0.764 in experiment [9]; 0.839 in experiment [11]; 0.356 in experiment [16]; 0.153 in [17]; 0.456 in experiment [18]. The composite z-score stood at 0.699 in experiment [19] and 0.678 in experiment [20]. The z-score is -1.13 in [7]; -1.04 (inactive) in experiment [10]; -1.86 (inactive) in [12]; -0.354 (inactive) in experiment [13]; 0.155 (inactive) in experiment [14]; 0.411 (inactive) in experiment [15].

In the case of `COc1cc2c(cc1O)C(c1cccs1)N(C)CC2` (stereo not given), the composite z-score in [1] was -1; in [2] it was -1.33; in experiment [3], 0.756; in [4], -0.861; in experiment [5] it was -0.123; in experiment [6], -0.0571. For the same molecule, the composite z-score in experiment [8] is -0.574; in experiment [9], -1.05; in [11], -0.289; in experiment [16], -1.17; in experiment [17] it was -0.218; in experiment [18], -1.19. The composite z-score was -0.597 in [19] and -0.44 in experiment [20]. The z-score in experiment [7] was -0.278; in experiment [10] it was 0.146 (inactive); in [12], -0.0812 (inactive); in experiment [13], 0.134 (inactive); in experiment [14] it was -0.374 (inactive); in experiment [15], -0.0678 (inactive).

For `COCCOC(=O)N1C(=O)[C@@]2(c3cc(C#CCCO)ccc31)[C@H](C(N)=O)[C@H]1C(=O)O[C@H](c3ccccc3)[C@H](c3ccccc3)N1[C@@H]2c1ccc(O)cc1`, the composite z-score was -0.0637 in experiment [1]; -0.469 in experiment [2]; -0.167 in experiment [3]; 0.141 in experiment [4]; -0.15 in [5]; 0.0091 in experiment [6]. Moreover, the composite z-score is -0.431 in experiment [8]; 0.115 in experiment [9]; 0.186 in [11]; -0.36 in experiment [16]; -0.163 in [17]; -0.192 in experiment [18]. The values for the composite z-score in experiment [19] and in experiment [20] were -0.176 and -0.412, respectively. The z-score in [7] is 0.0757; in experiment [10] it was -0.381 (inactive); in experiment [12], 0.505 (inactive); in experiment [13], 0.676 (inactive); in [14] it was -0.602 (inactive); in experiment [15], -0.702 (inactive).
